RXFP1 agonist: activates the human relaxin receptor RXFP1; Potency, µM (doses to about 57.5 µM), for inactives: at the top dose activation, actives largely listed as activators; Q9HBX9; AID 2676; actives 0.3% (n = 370,000); HEK293T-RXFP1 cAMP TR-FRET, 30 min; response scale: percent of porcine relaxin response, buffer zero; active means well fitted activation curve with a large enough effect; inconclusive means small, poorly fitted or top-dose-only effect; further: potency means the concentration at half of the fitted maximal effect; on the % scale 0 is the no-effect control and ±100 the full control effect; nearly all actives have a fitted effect of over 60% in size
Target sequence (Q9HBX9 whole entry, looked up): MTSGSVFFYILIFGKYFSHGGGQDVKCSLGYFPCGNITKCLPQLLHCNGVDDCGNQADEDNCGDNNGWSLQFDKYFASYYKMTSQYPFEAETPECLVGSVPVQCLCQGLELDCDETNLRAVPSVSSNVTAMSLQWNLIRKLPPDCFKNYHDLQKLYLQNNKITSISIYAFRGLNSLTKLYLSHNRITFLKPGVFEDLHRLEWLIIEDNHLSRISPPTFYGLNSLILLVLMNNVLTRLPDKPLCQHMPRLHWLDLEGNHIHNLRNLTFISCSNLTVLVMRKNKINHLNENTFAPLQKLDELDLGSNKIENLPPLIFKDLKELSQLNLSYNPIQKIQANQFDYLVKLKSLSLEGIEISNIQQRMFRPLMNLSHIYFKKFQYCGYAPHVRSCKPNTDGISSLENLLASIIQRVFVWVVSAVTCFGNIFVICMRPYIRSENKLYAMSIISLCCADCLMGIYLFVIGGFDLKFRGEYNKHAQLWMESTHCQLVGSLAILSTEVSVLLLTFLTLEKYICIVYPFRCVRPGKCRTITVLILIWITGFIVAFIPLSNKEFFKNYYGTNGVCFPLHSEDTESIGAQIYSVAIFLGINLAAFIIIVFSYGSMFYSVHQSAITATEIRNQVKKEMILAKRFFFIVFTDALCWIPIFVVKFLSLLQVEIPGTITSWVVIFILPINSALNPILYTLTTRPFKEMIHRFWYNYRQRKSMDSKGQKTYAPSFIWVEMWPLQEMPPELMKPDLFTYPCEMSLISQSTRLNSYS
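HEK293 cells stably expressing RXFP1, treated 30 min at 37C with compounds plus PDE4 inhibitor Ro 20174; cAMP measured by HTRF TR-FRET. Normalized to buffer and 29 nM porcine relaxin; EC50 by Hill fit.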
RXFP1 antagonist: blocks the human relaxin receptor RXFP1; Q9HBX9; HEK293-RXFP1, relaxin-stimulated cAMP HTRF, 30 min; hits give low values; activity change, negative = inhibition, % at 57.5 µM; actives 0.59% (n = 350,000);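 active means activity change of -60% or lower, but not beyond a set lower limit; inconclusive means change between -60% and -40%, or beyond the set limit; inactive means change above -40%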; further: on the % scale 0 is the no-effect control and ±100 the full control effect
gsp antagonist: antagonists of gsp mutant (McCune-Albright syndrome); Potency, µM (top dose mostly 76.9 µM), inactives show at the top dose activity change, negative = inhibition, most hits filed as inhibitors; actives 0.4% (n = 340,000); AID 624288; gsp-mutant cells, cAMP HTRF, 30 min; calls by dose curve; cell line not stated here;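 further: intracellular cAMP measured with PDE inhibitor Ro 20-1724 present during compound exposure; potency means the concentration at half of the fitted maximal effect; on the % scale 0 is the no-effect control and ±100 the full control effect; nearly all actives have a fitted effect of over 65% in size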
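G418-selected cells were plated in DMEM/10% FBS for 16-24 h at 37C, then treated with compounds plus the PDE inhibitor […] (300 uM solution added) for 30 min at 37C. Intracellular cAMP was measured by HTRF after 30 min lysis at room temperature.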
gsp agonist: activates gsp, the McCune-Albright syndrome mutation; gsp mutant cells, cAMP HTRF, 30 min; AID 624287; Potency, µM (series often up to 76.9 µM), for the others: top-dose activation (cAMP increase), actives largely listed as activators; actives 0.13% (n = 340,000); active means well fitted activation curve with a large enough effect; inconclusive means small, poorly fitted or top-dose-only effect, or another doubt; inactive means no such curve, though single readings can be large or run the other way; cell line not stated here;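 further: phosphodiesterase inhibitor Ro 20-1724 added with compounds to block cAMP breakdown; potency means the concentration at half of the fitted maximal effect; nearly all actives have a fitted effect of over 60% in size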
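Cells in DMEM/10% FBS with G418 were pretreated with compounds in DMSO plus […] (300 uM stock) for 30 min at 37C. cAMP was measured by HTRF (cAMP-d2 plus anti-cAMP antibody-K) after 30 min at room temperature.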
ClpP mod: qHTS Assay for Activators of ClpP; purified B. subtilis ClpP, FRET peptide cleavage, 20 min; Potency, µM (series often up to 57.5 µM), without a hit: at the highest dose activity change, negative = active; actives 1.9% (n = 340,000); AID 651965, 2013; active means well fitted falling curve with a large enough effect; inconclusive means small, poorly fitted or top-dose-only effect; inactive means no such curve, though single readings can be large or run the other way; further: potency means the concentration at half of the fitted maximal effect; the source files actives as falling curves though it sought activators and does not explain the sign; nearly all actives have a fitted effect of over 65% in size
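Buffer: 100 mM Tris/HCl pH8, 100 mM KCl, 0.05% low protease BSA, 2.5% glycerol, 0.01% Tween-20. ClpP 10 microg/mL final; 20 min RT; delta FRET normalized to ADEP and DMSO controls.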
pAkt inh: Akt phosphorylation inhibition; actives 0.32% (n = 360,000); AID 651550; activity change, % for hits at 50 µM; Neuro2A IGF-stimulated pAkt S473 HTRF, 20 min; hits give low values; in the data active means activity change below about -80%; inconclusive means mostly about -51% to -80%; further: on the % scale 0 is the no-effect control and ±100 the full control effect
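Single-point screen (50 µM final compound) in Neuro2A cells stimulated 20 min with 6 nM IGF at 37 deg C. After lysis, Ser473-phosphorylated Akt read by HTRF (ex 330 nm, em 615/665 nm) as the 665/615 ratio.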
* marks the source's active call; other numbers are inactive results; i = inactive; ? = inconclusive; / = no result shown; [ ] = another dose, or the depositor's remark. Only some compounds are listed: those with a hit (about 2.7% of all), similar ones and a draw of the others.

SMILES	RXFP1 agonist	RXFP1 antagonist	gsp antagonist	gsp agonist	ClpP mod	pAkt inh
COc1cccc(NC(=O)CN2C(=O)C3(SCC(=O)N3c3cc(C)cc(C)c3)c3ccccc32)c1 (configuration not stated)	-2%	/	/	/	-1%	/
CC1CN(c2nc3ccccc3cc2-c2ccccc2)CC(C)O1 (configuration not stated)	-1%	-26	-12%	2%	/	i
Cc1cc(C)n2cc(CSc3nnnn3C)nc2n1	5%	-9	10%	26%	25µM*	i
NS(=O)(=O)c1cccc(NC(=O)CSc2ncnc3ccccc23)c1	25µM*	2	-8%	?	-5%	i
N#C/C(=C\C1CC=CCC1)c1nc2ccccc2[nH]1 (configuration not stated)	-1%	6	1%	-7%	32µM*	i
O=C(Cn1c(-c2cccs2)cc2cc(F)ccc21)NCCc1ccc(Cl)cc1	0%	/	/	/	4%	/
COc1ccccc1N1CCN(C(=O)c2cc3ccc4ccc(C)[nH]c4c3n2)CC1	-3%	/	/	/	-2%	/
Cc1cc(=O)n2[nH]c(-c3ccc(Cl)cc3)cc2n1	-1%	-2	-9%[15.4 µM]	11%	28µM*	i
Cc1ccc(-c2nc3cc(NC(=O)C(C)C)ccc3o2)cc1	-3%	-11	-7%[15.4 µM]	21%	14µM*	i
Cc1ccccc1NC(=O)c1oc2c(c1C)-c1nn(Cc3cccc(Cl)c3)cc1CC2	?	?	/	/	-13%	/
CCCCOC(=O)CSc1nnc(-c2ccccc2)o1	2%	-6	/	/	1%	/
O=C(CNC(=O)c1ccc(Cl)cc1Cl)OCn1nnc2ccccc2c1=O	25%	10	9%	3%[15.4 µM]	0%	i
C/C(=N/NC(=O)CNC(=O)/C=C/c1ccco1)c1ccc(Cl)cc1	-1%	-17	2%	-12%[15.4 µM]	28µM*	i
CC1CC(=O)NN=C1c1ccc(NCC(C)(C)NCC(O)COc2cc(Cl)ccc2C#N)cc1 (configuration not stated)	/	13	/	/	/	/
O=C(c1cccn2c(=O)c3cc(Cl)ccc3nc12)N1CCOCC1	9%	18	3%	11%	18µM*	i
O=C(NCCN1CCCCC1)c1cc2ccccc2[nH]1	0%	-1	0%	-23%	18µM*	i
COc1ccc(CNC(=O)c2cc3c(=O)n(Cc4cccnc4)ccc3nc2C)cc1	3%	-4	/	/	25µM*	/
N#Cc1ccsc1NC(=O)C1CCN(S(=O)(=O)c2cccs2)CC1	0%	-70*	-8%	11%[15.4 µM]	/	i
COc1ccc(CCNC(=O)c2ccc3c(c2)sc2nc(-c4ccccc4)cn23)cc1OC	0%	4	/	/	?	/
CCCOC(=O)c1c(NC(=O)C2CCCO2)sc(C(=O)OC)c1C (configuration not stated)	-1%	-4	-29%	4%[15.4 µM]	-2%	i
COc1ccc(CC(=O)Nc2cccc(C(=O)Nc3cccc(C)c3)c2)cc1	-2%	/	/	/	/	/
CCOC(=O)C1CCCN(C(=O)c2ccc3c(c2)N(Cc2ccccc2)C(=O)c2ccccc2S3=O)C1 (configuration not stated)	1%	-29	8.9µM*	-3%[15.4 µM]	-1%	i
COc1ccccc1NC(=O)c1sc2nc3n(c(=O)c2c1C)CCC3	8.9µM*	16	-2%	?	?	i
COc1ccc(-c2nn3c(-c4ccco4)nnc3s2)cc1OC	18%	7	22%	23%	-5%	i
CCN(CC)CCN1C(=O)c2ccccc2NC1c1ccc(F)cc1 (configuration not stated)	-1%	-3	14%	19%	32µM*	i
SMILES	RXFP1 agonist	RXFP1 antagonist	gsp antagonist	gsp agonist	ClpP mod	pAkt inh
CCN(C(=O)Cn1c(C(=O)OC)cc2oc3ccccc3c21)c1cccc(C)c1	0%	-28	/	/	4%	/
COc1cc(NC(=O)CC[C@H]2O[C@@H](n3cnc4c(NC(=O)c5ccccc5)ncnc43)[C@H](O)[C@@H]2O)cc(OC)c1OC	/	/	/	/	-2%	i
CC12CCC(C(=O)N3CCCCC3)(CC1=O)C2(C)C (configuration not stated)	0%	8	5%	-34%	-2%	i
Cc1noc2ncnc(Oc3ccccc3)c12	1%	-6	2%	22%	25µM*	i
Cc1cc(C)n2nc(SCC(=O)N3CCCC3)nc2n1	/	-8	5%	7%[15.4 µM]	1%	i
Cc1ccc2[nH]c(=O)c(CN(CCCN(C)C)C(=O)Nc3ccc(F)cc3)cc2c1	0%	-2	7.1µM*	-8%[15.4 µM]	/	i
Cc1ccc(-n2nc3c(c2NC(=O)c2ccccc2)CS(=O)(=O)C3)cc1C	-1%	-2	1%	-4%	0%	i
O=C(NCc1ccc(Cl)cc1)c1cnc(N2CCCCC2)c2ccccc12	6%	?	/	/	28µM*	/
N#Cc1nc(-c2ccccc2Cl)oc1N1CCCCC1	4%	-2	3%[15.4 µM]	-20%	10µM*	i
O=C(Nc1ccccc1Cc1ccccc1)c1oc2ccccc2c1COc1ccccc1	0%	-3	5%	6%	28µM*	i
CN1CCc2c(sc(/N=C/c3cccs3)c2C(N)=O)C1	0%	12	-3%	-26%	10µM*	i
Cc1ccc(S(=O)C(c2ccccc2)c2ccccc2)cc1 (configuration not stated)	/	-28	1%	-8%[15.4 µM]	1%	i
COc1ccc(C(=O)N2CCCCC2c2cc(C(=O)NCc3ccc(F)cc3)no2)cc1 (configuration not stated)	/	/	/	/	-3%	i
Oc1ccc(Cl)cc1-c1cc(C(F)(F)C(F)F)nc(-c2ccccc2)n1	1%	-7	?	8%	0%	i
CCOc1ccc(/C=C2\SC(=O)N(CCNC(=O)C3COc4ccccc4O3)C2=O)cc1OC (configuration not stated)	-2%	/	28µM*	-5%	-6%	i
COc1ccc(CCn2c(N)c(C#N)c3nc4ccccc4nc32)cc1OC	3%	-13	-8%	1%	?	i
Nc1ccc(-c2nc3ccc(C(=O)O)cc3s2)cc1	13%	11	-17%	1%	-51%	i
O=C(CCn1c(=S)[nH]c2cc3c(cc2c1=O)OCO3)NCc1cccc(Cl)c1	?	?	22%	?	-1%	i
CC1CCCCN1C(=O)COC(=O)C1CCN(S(=O)(=O)c2c(Cl)cccc2Cl)CC1 (configuration not stated)	0%	-3	-8%	12%	16µM*	i
O=c1[nH]c(/C=C/c2ccccc2OC(F)F)nc2c1cnn2-c1ccccc1	1%	2	20%	4%	11µM*	i
COc1cc(OC)c(/C=C/c2ccccn2)c(OC)c1	/	/	/	/	2%	/

Screens: PubChem, National Center for Advancing Translational Sciences (NCATS)
